Mtb hypoxia rep: Mtb hypoxia fluorescent reporter inhibition; M. tuberculosis hypoxia-regulated fluorescent reporter, fluorescence; fluorescence inhibition, % (concentration not given with the values); 300,000 compounds, 0.1% hits; in the data active = fluorescence inhibition mostly above about 23%, no sharp cut-off; inactive = mostly below about 17%
SSB-PriA inh: K. pneumoniae PriA-SSBct interaction inhibition. AlphaScreen SSBct-PriA binding, biotinylated peptide. inhibition, % at 33 µM. 430,000 compounds, 0.6% hits; in the data active = inhibition mostly above about 37%, no sharp cut-off; inactive = mostly below about 20%;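 note: plate controls were negative control peptide for no effect and reference peptide for full effect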
Sa ugtP lethal: compounds lethal to S. aureus RN4220 ugtP deletion mutant; OD600 growth, 16 h; growth inhibition, % (test concentration not listed); 330,000 compounds, 0.54% hits; AID 1259309; in the data active = growth inhibition above about 68%;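 note: plate controls were untreated wells for no effect and antibiotic for full effect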
RN4220 kill: S. aureus RN4220 growth inhibition; OD600, 16 h; inhibition, % (concentration not given with the values); 330,000 compounds, 0.33% hits; AID 1259311; in the data active = inhibition above about 85%;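 note: plate controls were untreated cells for no effect and reference antibiotic for full effect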
Active calls of the source: *; i = inactive; · = not tested or not shown; ! = not confirmed by another sample. A selection: hits, their analogues and other compounds. The true share with any hit is near 1.1%.

SMILES | Mtb hypoxia rep | SSB-PriA inh | Sa ugtP lethal | RN4220 kill
O=C(c1ccccc1)c1nn(-c2ccc(Cl)cc2)c(=O)cc1C(F)(F)F | · | 6.3 | 81.0 | 94.2*
NC(N)=NS(=O)(=O)c1ccc(NC(=S)NC(=O)/C=C/c2ccc(F)cc2)cc1 | 5.2 | -6.1 | 2.3 | 2.1
N=C1SCC(=O)N1c1ncc(Cc2cccc(Cl)c2)s1 | 16.4 | -5.9 | 98.2* | 96.8*
COc1ccc(OCc2nc(C#N)c(N3CCCC3)o2)cc1 | · | 79.7* | · | ·
Cc1cc2cc(CNC(=O)Nc3cccc(Cl)c3)ccc2n1C | 4.5 | 59.8*! | 9.1 | 3.2
COc1ccc(CNc2oc(COc3ccc(Cl)cc3)nc2C#N)cc1 | 5.4 | 1.0 | -22.1 | -1.6
COc1ccc(C(O)=C2C(=O)C(=O)N(CCN3CCOCC3)C2c2ccccc2OC)cc1 (configuration not stated) | · | -4.1 | · | ·
COc1ccc(C)cc1NC(=O)CSc1ccc(-c2ccccn2)nn1 | -0.2 | 52.0* | -5.0 | -2.7
COc1ccc(Br)cc1CNC(=O)Nc1cccs1 | -16.2 | 12.5 | 87.3* | 91.5*
C/C(=N/NC(=S)NCc1ccco1)c1cccc([N+](=O)[O-])c1 | · | 66.0* | · | ·
Sc1n[nH]c(-c2ccccn2)n1 | · | 113.0* | · | ·
CC=CC(=O)Nc1cccc(C2=NOC3(C2)CC(C(N)=O)N(C(=O)c2cc([N+](=O)[O-])cc([N+](=O)[O-])c2)C3)c1 (configuration not stated) | 40.1* | · | 1.0 | 1.4
CCCCN(CC)S(=O)(=O)c1ccc(C(=O)Nc2nnc(-c3ccccc3Cl)o2)cc1 | -2.9 | · | 99.9* | 99.8*
CSc1nc2cc(Oc3cccc(Cl)c3Cl)c(Cl)cc2[nH]1 | -4.0 | -6.2 | 97.2* | 99.8*
CCc1nc(NCCC(C)C)c(C#N)c2c1CCCC2 | 1.9 | -3.6 | 87.8* | 0.5
Cc1cccc(NC(=S)NCc2ccc3c(c2)cc(C)n3C)c1C | 1.4 | 72.1* | -12.8 | -5.3
O=C(NCCCn1nc(-c2ccc(Cl)cc2)ccc1=O)c1cc2ccccc2oc1=O | · | -19.0 | · | ·
O=C(Cn1cccn1)N1CCC(Oc2ncccc2Cl)CC1 | · | -19.0 | · | ·
N=C1SCC(=O)N1c1ncc(Cc2ccccc2F)s1 | · | 11.0 | · | ·
CCc1cccc(C)c1NC(=S)NCCc1c(C)[nH]c2ccc(C)cc12 | 1.4 | 39.8* | 3.1 | 1.9
Cc1ccc(S(=O)(=O)NC(=O)c2cc(C)n(C3CC3)c2C)cc1 | 13.4 | 6.1 | 2.6 | 3.5
CS(=O)(=O)N1CCC(C(=O)N2CCCCC2c2cc(C(N)=O)n[nH]2)CC1 (configuration not stated) | · | -12.0 | · | ·
Cc1ccc(S(=O)(=O)/N=C2\C=C(Nc3ccc(O)cc3)C(=O)c3ccccc32)cc1 | 4.7 | · | 27.6 | 68.0
N#Cc1c(NC(=O)c2ccccc2Cl)n(Cc2ccccc2)c2nc3ccccc3nc12 | · | 53.3* | · | ·
Cc1ccc2nc(/C(C#N)=C\c3ccc(N4CCOCC4)o3)[nH]c2c1 | · | -0.1 | 6.1 | 2.8
SMILES | Mtb hypoxia rep | SSB-PriA inh | Sa ugtP lethal | RN4220 kill
CN(CC1CCCO1)S(=O)(=O)c1ccc(C(=O)Nc2nc(-c3ccccn3)cs2)cc1 (configuration not stated) | 1.6 | 43.9* | -15.3 | -4.7
Oc1ccc(Nc2nc(-c3ccccc3)nc3ccccc23)cc1 | 5.2 | -4.9 | 15.3 | -7.3
Cc1ccc(SCC(O)=C(C#N)c2nc3ccccc3s2)cc1 | 6.1 | -4.5 | 91.9* | 96.6*
c1cncc(-c2n[nH]c(-c3cnccn3)n2)c1 | · | -6.0 | · | ·
Cc1c(N=Cc2nc3ccccc3n2C)c(=O)n(-c2ccccc2)n1C | -2.9 | -9.4 | -1.7 | 0.8
CCCN1CCCc2cc(CCNS(=O)(=O)c3ccc(OC)c(Cl)c3)ccc21 | · | 44.0* | · | ·
Oc1cccnc1N=Cc1c(O)ccc2ccccc12 | · | 58.0* | · | ·
O=C(Nc1cccc(C(F)(F)F)c1)N1CCN(C(=O)c2cnn3c2CCCC3)CC1 | · | -19.0 | · | ·
Cc1cc(-c2n[nH]c(=S)n2N=Cc2sccc2C)n[nH]1 | · | -5.1 | -6.2 | 3.6
COc1ccc(OCc2nc(C#N)c(N3CCCCCC3)o2)cc1 | · | 102.5* | · | ·
Cc1ccc(NC(=O)c2n[nH]nc2Nc2ccc(F)cc2)c(Br)c1 | · | -8.0 | · | ·
CC1(C)Cc2cccc(OCC(=O)Nc3cnn(CC4CCOCC4)c3)c2O1 | · | -14.0 | · | ·
N=C1SCC(=O)N1c1ncc(Cc2ccccc2Cl)s1 | 16.6 | 1.3 | 88.6 | 92.6*
CCOC(=O)c1c(C)[nH]c(C)c1C(=O)COC(=O)c1ccc([N+](=O)[O-])s1 | 18.1 | 21.9 | -4.4 | 2.5
Oc1ccccc1-c1nc2c3ccccc3c3ccccc3c2[nH]1 | 3.3 | -13.4 | 97.9* | 100.4*
CC(C)COC(=O)c1ccc2c(c1O)C(=O)c1ccccc1C2=O | 5.5 | 9.8 | 92.9* | 92.1*
CCCCCC[N+](C)(C)CCSSCC[N+](C)(C)CCCCCC | 7.6 | 1.6 | -2.4 | -2.2
Cc1cccc(S(=O)(=O)Nc2ccc(-c3ccc4nnc(-c5ccccn5)n4n3)cc2)c1 | · | 79.0* | · | ·
COc1ccc2nc(C)cc(NN=Cc3ccc(F)cc3)c2c1 | 77.5* | 27.6 | -15.4 | 7.7
O=C(NC1CC(=O)N(c2ccccc2)C1)c1ccccc1 (configuration not stated) | · | -5.0 | · | ·
CC(=NNC(=O)C(c1ccccc1)c1ccccc1)c1ccccn1 | -5.4 | -7.2 | -12.8 | 5.2
CN(/N=C/c1ccc(Cl)cc1Cl)c1ncc(Cl)cc1C(F)(F)F | · | i | · | ·
CN(C[C@H]1CCCO1)S(=O)(=O)c1ccc(C(=O)Nc2ccc(Cl)cc2)cc1 | · | -7.0 | · | ·
Cc1ccc(S(=O)(=O)N=C2C=C(Nc3ccc(O)cc3)C(=O)c3ccccc32)cc1 | · | 64.5* | · | ·
CC(C)CN1CCN(C(=O)c2cn(-c3ccc(-c4nc(C(C)(C)C)no4)cn3)cn2)CC1 | · | -3.0 | · | ·
SMILES | Mtb hypoxia rep | SSB-PriA inh | Sa ugtP lethal | RN4220 kill
CC(=NNC(=O)c1ccc(NS(=O)(=O)c2cccs2)cc1)c1ccccn1 | 16.2 | 39.2* | -5.3 | 7.4
Cc1ccc(/C=C/S(=O)(=O)N2CCN(CCn3ccnc3)CC2)cc1 | · | -1.0 | · | ·
COc1ccccc1C(=O)Nc1nnc(-c2ccccc2)s1 | -3.7 | 11.0 | -23.2 | 0.4
Cc1ccc(C)c(NC(=O)CSc2n[nH]c(-c3ccccn3)n2)c1 | 3.2 | 79.9* | -4.7 | -0.7
O=C(COc1ccc2ccccc2c1)NCCOc1ccc2c(c1)OCO2 | · | 37.0* | · | ·
c1ccc(-c2ccc(-c3ccccn3)nn2)nc1 | · | 106.0* | · | ·
C1CN2CN3CCN(CN1C3)C2 | · | 80.0* | · | ·
COc1ccc(Br)cc1C=NNc1ccc(S(=O)(=O)Nc2ccccc2C(=O)O)cc1[N+](=O)[O-] | 10.8 | 6.6 | 99.5* | 99.5*
O=S(=O)(Nc1ccc(-c2cn3ccsc3n2)cc1)c1ccc2c(c1)CCCC2 | · | 14.0 | · | ·
Cc1cccc(NC(=O)CSc2ccc(-c3ccccn3)nn2)c1 | · | 70.7* | · | ·
O=C(Nc1nccs1)c1ccc2ncsc2c1 | · | -9.0 | · | ·
O=C(c1ccc2c(c1)OCO2)N1C2CCC1CC(S(=O)(=O)c1ccccc1)C2 (configuration not stated) | · | 3.0 | · | ·
Cc1ccc(C)c(N2CCN(C(=O)c3ccc(CS(=O)Cc4cccc(Cl)c4)o3)CC2)c1 (configuration not stated) | 0.9 | 16.0 | 98.4* | 0.8
Cn1c(SCc2ccc(Cl)cc2Cl)nc(C(F)(F)F)cc1=O | 4.8 | -3.2 | 1.1 | 7.9
COc1cc(NCCCC(C)N)c2ncccc2c1 (configuration not stated) | 19.9 | 49.2* | -4.3 | -15.5
CC[n+]1ccc(/C=C/c2ccc(N(C)C)cc2)c2ccccc21 | 16.9 | 23.2 | 95.5* | 92.3*
CCOc1c(OC(C)=O)ccc(/C=C/c2ccc3cccc(OC(C)=O)c3n2)c1[N+](=O)[O-] | -2.7 | 11.4 | -10.7 | 3.6

Screening results deposited in PubChem BioAssay by several laboratories.
